In PubChem BioAssay AID1347131 (National Center for Advancing Translational Sciences (NCATS), 2019):
About 2,000 (0.49%) of roughly 410,000 compounds were called active. Another 8% or so got no clear call; they are omitted. Calls come from the whole dose curve; tested in HEK293 reporter line. The list comes from a sample in which actives are over-represented; it also holds similar structures and randomly drawn compounds. Entries that show only a call come without a potency.

Assay: qHTS Assay for Foot and Mouth Disease Virus Antivirals: Primary Screen against the MLPCN compound library; note: nearly all actives have a fitted effect of over 55% in size
Details: FMDV antiviral cell-based qHTS; series mostly up to 57.9 µM
Potency is the fitted concentration of half-maximal effect.

Row | Compound | Potency
1 | COc1ccc(-c2nsc3c(N4CCCCC4)ncnc23)cc1 | inactive
2 | COc1ccccc1-c1nc(-c2ccccc2)nc(N2CCN(C)CC2)c1C#N | inactive
3 | CCOc1cc(CNCc2ccncc2)cc(Br)c1OCc1ccccc1F | inactive
4 | CCOC(=O)C1=C(C)Nc2ccccc2N=C1NC(=O)c1oc2ccccc2c1COC | inactive
5 | COc1ccc(N2CCOCC2)c(NC(=O)c2cc3ccccc3o2)c1 | inactive
6 | CC(=O)Nc1ccc(S(=O)(=O)Nc2nc3ccc(C)cc3s2)cc1 | inactive
7 | O=C(O)C1C2C=CC(C2)C1C(=O)Nc1ccc2c(c1)OCCO2 (stereo not drawn) | inactive
8 | COc1ccccc1NC(=O)C1=C(C)NC(SCC(=O)c2ccccc2)=C(C#N)C1c1ccco1 (stereo not drawn) | inactive
9 | COc1ccc(C(=O)Nc2ccc(C)cn2)c(OC)c1 | inactive
10 | N#C/C(=C/c1ccc(N2CCOCC2)o1)c1nc2ccccc2[nH]1 | 8.91 µM (active)
11 | Cc1ccc(-c2nc(C)c(C(=O)O)s2)cc1 | 25.1 µM (active)
12 | O=C(Nc1cccc(N2C(=O)C3CCCCC3C2=O)c1)c1ccccc1 (stereo not drawn) | 14.1 µM (active)
13 | CN1/C(=C\C(=O)CSc2nnc(N)s2)C(C)(C)c2ccccc21 | inactive
14 | O=C1/C(=C\c2ccccc2)C[C@@]2(O)[C@H]3Cc4ccc(O)c5c4[C@@]2(CCN3CC2CC2)[C@H]1O5 | 10 µM (active)
15 | O=S(=O)(Nc1ccccc1Cl)c1ccc2[nH]c(=S)oc2c1 | inactive
16 | CN1CCN(C(=O)c2cc3nc(-c4ccccc4)cc(C(F)(F)F)n3n2)CC1 | inactive
17 | Cc1ccc(N(Cc2cc(=O)[nH]c3ccccc23)C(=O)CCl)cc1 | 20 µM (active)
18 | O=C(Nc1ccccc1)Nc1ccc(O)c2ccccc12 | inactive
19 | O=C1/C(=C/c2ccc(O)c([N+](=O)[O-])c2)SC(=S)N1Cc1ccccc1 | inactive
20 | COc1ccc(-c2cc(C(F)(F)F)nc(N3CCN(C)CC3)n2)cc1OC | inactive
21 | COc1cccc2[nH]c3c(N4CCc5ccccc5C4)ncnc3c12 | inactive
22 | Cc1nn(-c2ccccc2)nc1C(=O)NN | inactive
23 | O=C(NCCc1nc(-c2ccc(F)cc2)no1)c1ccc(F)cc1 | inactive
24 | CC(C)(C)NC(=O)c1ccc(COc2ccc(Cl)cc2Cl)o1 | inactive
25 | CCn1c(SCC(=O)Nc2cccc(NC(C)=O)c2)nc2c([nH]c3ccccc32)c1=O | inactive
26 | CCCCCn1nc(C(=O)OCC(=O)c2c(N)n(C)c(=O)n(C)c2=O)c2ccccc2c1=O | inactive

Row | Compound | Potency
27 | Cc1ccc2c(c1)N(C(=O)Nc1cccc3c1CCCC3)CCO2 | inactive
28 | Cc1cc(C)cc(-n2ccnc2SCC(=O)Nc2ccccc2F)c1 | inactive
29 | Cc1ccc2nc(NC(=O)c3ccco3)sc2c1 | 12.6 µM (active)
30 | COc1ccc(Br)cc1CNC(=O)CCc1nc(-c2ccc(C)cc2)no1 | inactive
31 | CC(=O)c1cccc(NC(=O)CN2CCc3cc4c(cc3C2C)OCCCO4)c1 (stereo not drawn) | inactive
32 | COc1cccc(-c2nc(CS(=O)(=O)CC(=O)NCCCc3ccccc3)c(C)o2)c1 | inactive
33 | Cc1cccc(N2CCN(C(=O)CCS(=O)(=O)c3ccc4c(c3)oc(=O)n4C)CC2)c1C | inactive
34 | Fc1ccc(-c2noc(-c3ccc4c(c3)CCO4)n2)cc1 | 12.6 µM (active)
35 | CSCCC(c1nnnn1C1CCCCC1)N1CCC(n2c(=O)[nH]c3ccccc32)CC1 (stereo not drawn) | inactive
36 | Cc1ccc(NC(=O)c2cc3ccccc3oc2=O)cc1S(=O)(=O)N(C)C | inactive
37 | C[C@H]1CN([C@@H](C)CO)C(=O)c2cc(NC(=O)C3CCCCC3)ccc2O[C@H]1CN(C)Cc1ccc(-c2ccccc2)cc1 | inactive
38 | CO/N=C\c1cc(C(=O)c2ccc(Cl)cc2Cl)cn1C | inactive
39 | CCOC(=O)c1nc2ccccc2s1 | inactive
40 | O=C(c1ccco1)N1N=C(c2cccs2)CC1c1ccccc1O (stereo not drawn) | inactive
41 | CCc1ccc2oc(-c3cc(N)ccc3Cl)nc2c1 | 17.8 µM (active)
42 | c1nc(NCc2ccc3c(c2)OCO3)c2cc(-c3ccc4c(c3)OCCO4)ccc2n1 | inactive
43 | COc1ccc(-c2noc(CN(C(=O)c3cccs3)C(C)C)n2)cc1 | inactive
44 | COc1ccc(-c2noc(CCCOc3ccccc3)n2)cc1OC | inactive
45 | CCC(Sc1nc(C)cc(C)n1)C(=O)O (stereo not drawn) | inactive
46 | COc1ccc(C[C@H]2CN3C(=NC[C@@H]3Cc3ccc(O)cc3)N2C[C@H](C)NC(=O)CCC2CCCCC2)cc1 | inactive
47 | Cc1cc2nc(-c3ccc[nH]c3=O)[nH]c2cc1C | 12.6 µM (active)
48 | Cc1ccccc1C(=O)N/N=C1/SCC(=O)N1Cc1ccc2c(c1)OCO2 | inactive
49 | COc1cccc(NC(=O)c2cc3ccccc3oc2=O)c1 | 20 µM (active)
50 | O=c1[nH]c(SCc2ccccc2Cl)nc2c1cnn2-c1ccccc1 | inactive
51 | CCOC(=O)C1(CCOc2ccccc2)CCN(Cc2ccc(OC)c(O)c2)CC1 | inactive
52 | Fc1ccc(CN2CCN3CCCC3C2C2CCCCC2)cc1F (stereo not drawn) | inactive

Row | Compound | Potency
53 | Cc1ccc(Nc2c(C(C)C)c(C)c(C#N)c3nc4ccccc4n23)cc1 | inactive
54 | Cc1ccc(C(=O)Nc2ccc3c(c2)OCCO3)c(Cl)c1 | 11.2 µM (active)
55 | Cc1noc(C)c1CSc1nnc(-c2cc(Cl)ccc2Cl)n1N | inactive
56 | Cc1cc(-c2nc3ccccc3s2)ccc1N | 7.94 µM (active)
57 | CCCCn1c(=O)[nH]c(=O)c2c1nc(CN1C(=O)c3ccccc3S1(=O)=O)n2CCC | inactive
58 | C=CCn1c(=O)c(C(=O)Nc2ncccc2C)c(O)c2ccccc21 | inactive
59 | CCOc1ncccc1C(=O)Nc1cc(S(=O)(=O)N(CC)CC)ccc1N1CCOCC1 | inactive
60 | Cc1cc(C)c2nc(C(F)(F)F)nc(N3CCN(C(=O)c4ccco4)CC3)c2c1 | inactive
61 | Cc1nc(SCC(=O)NCCc2ccccc2)nc(C)c1C | inactive
62 | Cc1ccc(C(=O)Cn2c(=N)n(N)c3ccccc32)cc1 | inactive
63 | Cc1ccc(N2C(=O)CC(N3CCN/C3=C3\CC/C(=C\c4ccccc4)C3=O)C2=O)cc1 (stereo not drawn) | inactive
64 | Cc1ccc(F)c([C@H]2C3C=CCC(c4ccccc4)C3C(=O)N2Cc2ccccc2)c1 (stereo partly drawn) | inactive
65 | Cc1cc(C)n2nc(C)c(-c3ccc(Cl)cc3)c2n1 | inactive
66 | CN1CCN(S(=O)(=O)c2cccc(C(=O)Nc3ccc(Br)cc3Br)c2)CC1 | inactive
67 | COc1ccc(NC(=S)N2CCN(Cc3ccc(C)cc3)CC2)cc1 | inactive
68 | CCOc1ccc(NC(=O)CN2C(=O)CCSc3ccc(S(=O)(=O)N4CCCC4)cc32)cc1 | inactive
69 | Cc1cc2ncc(-c3cccs3)nc2cc1C | 11.2 µM (active)
70 | COc1cccc(-c2cc(C(=O)NC3CC3)c3ccccc3n2)c1 | inactive
71 | COc1cccc(Nc2c3c(nc4c(-c5ccccc5)c(C)nn24)CCC3)c1 | inactive
72 | CN(c1ccc(OCC(=O)Nc2ccc(S(N)(=O)=O)cc2)cc1)S(=O)(=O)c1ccc(F)cc1 | inactive
73 | Cn1c(=O)[nH]c(=O)c2c1nc(N1CCCCC1)n2CC(O)COc1ccc([N+](=O)[O-])cc1 (stereo not drawn) | 10 µM (active)
74 | COc1cc(CNc2ncnc3c2ncn3[C@H]2CN(Cc3ccc(F)cc3)C[C@@H](CO)O2)cc(OC)c1OC | inactive
75 | COc1cccc(C(=O)Nc2cccc(OCc3cc(=O)n4cccc(C)c4n3)c2)c1 | inactive
76 | c1csc(CNc2ccc3c(c2)OCCO3)c1 | inactive
77 | CCOc1ccccc1C(=O)NC(C(=O)N(C)Cc1ccc2c(c1)OCO2)C(C)C (stereo not drawn) | inactive
78 | CCCCCC(=O)N1CC2(CC(c3cccc(NC(=O)COc4ccc(Cl)cc4)c3)=NO2)C[C@@H]1C(N)=O (stereo partly drawn) | 14.1 µM (active)

Row | Compound | Potency
79 | CSc1ccccc1NC(=O)CSCc1ccc(Br)cc1 | inactive
80 | Cc1nn2c3c(cnc2c1-c1ccc(F)cc1)C(=O)CC(c1ccccc1)C3 (stereo not drawn) | inactive
81 | N#CC1=C(N)C(C#N)(C#N)C(c2cccnc2)C2CN(C(=O)OCc3ccccc3)CC=C12 (stereo not drawn) | 22.4 µM (active)
82 | CN(C)Cc1n[nH]c(=O)c2ccccc12 | inactive
83 | Cc1nc2c(-c3ccc(F)cc3)c(C)nn2c(C)c1CCC(=O)Nc1ccccc1 | inactive
84 | O=C(Nc1nc(-c2ccc(S(=O)(=O)N3CCCC3)cc2)cs1)C1COc2ccccc2O1 (stereo not drawn) | inactive
85 | Cn1c(=O)[nH]c(=O)c2c1nc(N1CCCCC1)n2CCOc1ccccc1 | inactive
86 | Cc1cccc(C)c1NC(=O)c1cc(-c2ccccn2)nc2ccccc12 | inactive
87 | Cc1ccc(-c2csc(Nc3ccc(S(N)(=O)=O)cc3)n2)o1 | inactive
88 | Cc1ccc(C(=O)O/N=C(\N)Cc2ccc([N+](=O)[O-])cc2)c(Cl)c1 | inactive
89 | Cc1c(NC(=O)c2ccc(-c3ccccc3)cc2)cccc1C(=O)O | 5.01 µM (active)
90 | CC(=O)Nc1ccc(S(=O)(=O)N(C)CC(=O)Nc2ccc(Br)cc2F)cc1 | inactive
91 | COc1ccc(CNC(=O)C[C@H]2C[C@H](C(=O)N(C(C)C)C(C)C)[C@@]3(C)c4[nH]c5ccc(Cl)cc5c4CCN3C2=O)cc1OC | inactive
92 | CCCCCn1c(CCCNC(=O)c2cccc(C)c2)nc2ccccc21 | inactive
93 | CCOc1ccccc1/C=N/n1c(C)nc2ccccc2c1=O | inactive
94 | CC(C)(C)c1ccc(C(=O)O/N=C(\N)c2ccccn2)cc1 | inactive
95 | C/C(N)=C(/C#N)C(=O)CSc1nc2ccc(C)cc2[nH]1 | 22.4 µM (active)
96 | CC(C)CNc1nc2c(c(=O)n(C)c(=O)n2C)n1Cc1cccc(Br)c1 | inactive
97 | Cn1c2ccccc2c(=O)c2ccc(C#CC3(O)CCCCC3)cc21 | 17.8 µM (active)
98 | COc1cccc(Oc2cnc(N)nc2-c2ccc(OC)cc2O)c1 | inactive
99 | N#Cc1cc2c(nc1SCC(=O)Nc1ccc(OC(F)(F)F)cc1)C1CCN2CC1 | 15.8 µM (active)
100 | COc1cccc(CNC(=O)c2cccc(S(=O)(=O)N3CCN(c4ccc(F)cc4)CC3)c2)c1 | inactive
101 | CCCS(=O)(=O)c1cscc1NC(=O)c1c(-c2c(F)cccc2Cl)noc1C | inactive
102 | CCc1ccc(C2CC(c3cccc(OC)c3)n3nc(N)nc3N2)cc1 (stereo not drawn) | inactive
103 | COc1ccc(S(=O)(=O)N2CCCN(CCC(=O)Nc3cccc(C(F)(F)F)c3)CC2)cc1 | inactive
